Rtt109 Vps75 – inhibitors of Candida albicans Rtt109/Vps75 histone acetyltransferase; 0.16% of 330,000 active; AID 540336; inhibition, % at 34.9 µM; purified Rtt109/Vps75, ThioGlo CoA-SH fluorescence, 4 h; Q5AAJ8;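 active means inhibition of at least 50% in every replicate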
NOD2-RIPK2 inh – blocks binding of human NOD2 to RIPK2; AID 624267; CHO BLA complementation NOD2-RIPK2, CCF4 ratio; O43353; 0.38% of 360,000 active; inhibition, % at 4.98 µM; in the data active means inhibition above about 21%;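 further: 0% = vehicle only and 100% = reference blocker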
LANA-H2A inh – blocks KSHV LANA binding to histone H2A/H2B; Q9QR71; cell-free LANA-H2A/H2B peptide, fluorescence polarization; 0.6% of 320,000 active; inhibition, % (no concentration beside the values); in the data active means inhibition mostly above about 10%, no sharp cut-off; inactive means mostly below about 6.7%
TLR4 MyD88 comp – TLR4-MyD88 interaction inhibition in cells; HeLa CL3-4 TLR4/MyD88 BLA complementation, FRET ratio; inhibition, % at 8.4 µM; 0.18% of 200,000 active; in the data active means inhibition above about 25%;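 further: 0% = vehicle and 100% = reference inhibitor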
TLR9-MyD88 inh – inhibitors of human TLR9-MyD88 binding | inhibition, % at 4.98 µM | 0.21% of 340,000 active | AID 504734 | CHO BLA complementation TLR9-MyD88, CCF4 FRET ratio;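 active means inhibition above the mean over all tested compounds plus 3 SD, cut at about 21% in these data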;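 further: 0% = DMSO only wells and 100% = clavulanate BLA inhibitor control wells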
m5-HT2A agonist – agonists of mouse serotonin 5-HT2A receptor (HTR2A); P35363; activation, % at 7.6 µM; 0.66% of 360,000 active; CHO-K1 mHTR2A beta-arrestin complementation, luminescence; percent of 30 µM serotonin response;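 active means activation above a run cutoff, the mean activation of all tested compounds plus 3 SD, cut at about 14% in these data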;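 further: 0% = plate median of compound wells and 100% = 30 µM serotonin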
MOR ag counter – activates human mu opioid receptor in HTR2A counterscreen; AID 624380; 5.3% of 2,300 active; shares compounds with m5-HT2A agonist; activation, % at 9.3 µM; U2OS OPRM1 beta-arrestin PathHunter, luminescence; DMSO 0%, DAMGO 9.3 µM 100%;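 active means mean activation above the mean of DMSO-only wells plus 3 SD, cut at about 0.5% in these data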
Target sequence (P35372 whole entry, looked up): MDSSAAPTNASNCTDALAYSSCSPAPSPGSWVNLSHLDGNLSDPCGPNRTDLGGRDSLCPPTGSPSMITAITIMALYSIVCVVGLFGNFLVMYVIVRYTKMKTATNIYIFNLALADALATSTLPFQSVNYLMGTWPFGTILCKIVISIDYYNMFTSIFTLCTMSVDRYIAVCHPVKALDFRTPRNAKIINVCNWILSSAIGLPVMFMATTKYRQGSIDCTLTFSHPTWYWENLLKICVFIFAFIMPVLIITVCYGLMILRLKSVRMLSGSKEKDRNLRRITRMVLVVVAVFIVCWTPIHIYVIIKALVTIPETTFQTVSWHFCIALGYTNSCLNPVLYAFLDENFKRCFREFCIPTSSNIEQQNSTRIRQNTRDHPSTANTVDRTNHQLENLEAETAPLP
HTR2A ag conf – confirmation of mouse HTR2A serotonin receptor agonists; 19% of 2,300 active; activation, % at 7.6 µM; shares compounds with m5-HT2A agonist; CHO-K1 PathHunter beta-arrestin recruitment, luminescence; DMSO 0%, 30 µM serotonin 100%;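 active means mean activation across triplicates above the hit threshold derived in the original primary screen, cut at about 15% in these data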
* marks the source's active call; other numbers are inactive results; . = no result shown. Shown are actives, neighbours in structure and some others; about 1.8% of the full set was active somewhere.

SMILES	Rtt109 Vps75	NOD2-RIPK2 inh	LANA-H2A inh	TLR4 MyD88 comp	TLR9-MyD88 inh	m5-HT2A agonist	MOR ag counter	HTR2A ag conf
Cc1nn(C)c(C(=O)Nc2ccn(C34CC5CC(CC(C5)C3)C4)n2)c1[N+](=O)[O-]	4.8	0.0	1.3	-0.4	-2.0	15.1*	-0.3	11.5
Cc1ccccc1Nc1nc(-c2sc(NC(=O)c3ccco3)nc2C)cs1	2.0	2.8	1.2	-2.1	4.1	19.4*	-0.5	0.9
Cc1nc(NCCc2ccc(S(N)(=O)=O)cc2)c2c(C)c(C)sc2n1	6.9	-6.4	2.6	-0.8	7.8	15.9*	-0.7	-2.5
Cc1ccccc1S(=O)(=O)NC(=O)C1(C)CCN1C(=O)Cc1cc(F)ccc1F (stereo unspecified)	.	2.8	.	.	.	8.9	.	.
Cc1ccc(S(=O)(=O)CC(=O)Nc2nc(C(C)(C)C)cs2)cc1	5.6	3.0	4.7	.	1.1	18.8*	-0.1	-1.4
CCN1CCc2nc3sc(C(=O)N4CCc5ccccc5C4)c(N)c3cc2C1	9.8	3.7	5.6	.	-0.3	-6.5	.	.
CCCn1c(N)c(Sc2ccc(Cl)cc2)c(=O)n(CCC)c1=O	15.2	4.3	2.2	22.8	-0.3	22.5*	-0.7	6.4
Cc1cc(=O)[nH]c(SCC(=O)Nc2ccc(F)c([N+](=O)[O-])c2)n1	1.8	-3.3	6.2	1.8	6.1	28.4*	-0.3	-1.9
Oc1c(Br)cc(/C=N/Nc2ccc(Cl)nn2)cc1Br	-4.4	12.2	18.8	.	3.1	-4.4	.	.
COc1ccc(-c2c(-c3cc(OC)cc(OC)c3)n(C)c3ccc(-c4ccc5[nH]ccc5c4)cc23)cc1	3.2	7.9	4.5	.	7.6	21.7*	-0.5	-3.5
CCCc1c(-c2ccc(F)cc2)ncn1CCc1ccccc1OC	.	5.1	.	.	.	16.5*	0.8*	-9.3
O=C(COc1ccc(Br)cc1)Nc1ccc(C(=O)Nc2ccccc2C(=O)O)cc1	-7.2	-6.2	-1.9	.	-4.6	17.7*	-0.4	5.1
COc1ccccc1NC(=O)c1ccc([N+](=O)[O-])o1	.	.	1.6	.	.	.	.	.
CC(=O)N1CC(C)Sc2ccc(S(=O)(=O)NC3CCCCC3C)cc21 (stereo unspecified)	2.6	9.8	0.1	.	4.8	-1.3	.	.
C=CCNc1nc(Nc2ccc(OC)c(OC)c2)c2sc(-c3ccccc3)cc2n1	.	-5.0	.	.	.	-5.3	.	.
Cc1cc(CSc2nc(C)cc(=O)[nH]2)c2ncccc2c1	-4.2	-7.0	2.5	3.4	5.3	16.5*	-0.7	2.6
COC/C=C/C1=CC2=CC(=O)C(C)(OC(=O)c3cnc4ccccc4n3)C(=O)C2=CN1CCOC (stereo unspecified)	8.3	5.0	-2.4	.	1.2	4.3	.	.
Cc1cccnc1NC(=O)CNC(=O)COc1ccccc1	-6.1	1.2	2.9	.	-3.9	-2.4	.	.
ON=Cc1ccnc2ccccc12	.	1.6	.	.	6.3	5.1	.	.
CCCC(=O)Nc1nc(-c2ccc3c(c2)OCCO3)cs1	-4.4	-3.6	-0.3	-2.4	-4.1	16.5*	-0.7	-5.6
O=C(NCc1ccccc1)C(=O)NCC1CCCN1S(=O)(=O)c1cccs1 (stereo unspecified)	-2.6	-12.0	-4.1	.	-1.0	5.4	.	.
CCN(CC(=O)Nc1c(F)cccc1F)C(=O)c1ccc(N2CCCCC2)c([N+](=O)[O-])c1	6.4	-4.4	2.6	.	-5.3	15.1*	0.7*	8.0
Cc1nc(SCCC(=O)O)c2cc(-c3ccccc3)sc2n1	22.0	-9.6	5.2	.	-6.2	0.5	.	.
O=[N+]([O-])c1cccc(CN2CCN(c3ncccn3)CC2)c1	-8.8	-1.3	1.7	.	-8.3	14.6*	-0.1	59.5*
CN(C)c1ccc(C#Cc2ccc3cc(CCO)oc(=O)c3c2)cc1	-4.8	6.0	-0.2	.	-0.9	-0.8	.	.
SMILES	Rtt109 Vps75	NOD2-RIPK2 inh	LANA-H2A inh	TLR4 MyD88 comp	TLR9-MyD88 inh	m5-HT2A agonist	MOR ag counter	HTR2A ag conf
Cc1ccc(C)c(CC(=O)N2CCCC(c3cc(C(=O)Nc4ccccc4Cl)no3)C2)c1 (stereo unspecified)	.	-2.0	.	.	.	-2.2	.	.
CCOC(=O)C1CCN(CC(C)(C)NS(=O)(=O)c2ccc(C)cc2)CC1	6.6	1.8	1.3	.	4.4	19.8*	-0.6	1.6
CC1(C)O[C@@H]2C[C@H]3[C@@H]4CCC5=CC(=O)C=C[C@]5(C)[C@@]4(F)[C@@H](O)C[C@]3(C)[C@]2(C(=O)CO)O1	1.8	-10.2	3.1	24.0	8.0	6.7	.	.
Cc1cc(C(C)(C)C)cc(C)c1CC1=NCCN1	3.2	-8.1	-14.1	9.9	-6.8	24.4*	-0.6	24.3*
CN(C(=O)COC(=O)c1cncc(Br)c1)C1CCCCC1	12.5	-8.6	2.0	.	-4.7	18.6*	-0.3	-0.1
COc1ccc(C(C(=O)NC(C)(C)C)n2c(=O)c(-c3ccccc3)nc3ccccc32)cc1 (stereo unspecified)	.	-3.1	.	.	.	-0.1	.	.
COc1ccccc1Cc1c(-c2ccc(C#N)cc2)nc2c(Cl)cc(C(F)(F)F)cn12	.	2.4	.	.	.	-6.1	.	.
CC(C)C(NC(=O)c1c(F)cccc1F)C(=O)NCCc1ccc(S(N)(=O)=O)cc1 (stereo unspecified)	-9.0	-4.3	-1.5	.	4.2	5.3	.	.
O=C(O)c1ccc[n+](Cc2ccc([N+](=O)[O-])cc2)c1	.	1.5	-6.5	.	.	4.8	.	.
OCC[C@H]1C[C@H](O)[C@@H](O)[C@@]2(Cc3ccccc3CO2)O1	-1.9	-2.0	-1.3	.	-7.5	16.6*	-0.3	0.8
COc1ccc(OC)c(S(=O)(=O)N/N=C\c2ccc3c(c2)OCO3)c1	1.9	-8.8	-2.7	.	5.8	16.7*	-0.7	-0.5
CCN1C(=O)[C@H]2[C@@H](c3ccc(C)cc3)N[C@]3(CCCN(Cc4cccn4C)C3=O)[C@H]2C1=O	.	-10.8	.	.	-1.6	21.1*	-0.5	-2.0
CCCCC[C@@H](C)N1C[C@H](COCc2ccccc2)Oc2cc(N3CCC[C@H]3C(N)=O)ccc2S1(=O)=O	.	-15.9	.	.	.	-1.5	.	.
CCS(=O)(=O)N1CCC(C(=O)NCCCN2CCN(c3ccccc3F)CC2)CC1	.	-2.7	5.6	-5.2	5.6	15.8*	-0.6	54.3*
COc1ccc(S(=O)(=O)N2CCCCC2)cc1NC(=O)c1ccc(OC)c(OC)c1	-2.2	3.3	.	.	2.8	15.3*	-0.7	-4.0
